In PubChem BioAssay (NCATS):
Activity calls are given as the source filed them. No rule for the calls is given here.

Test system: HIV-1 nucleocapsid protein NCp7 (binding to TG oligonucleotide)
Assay: HIV Nucleocapsid (AID 346);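 also: potency is for inhibitors that block NC binding and lower polarization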
Settings: HIV-1 NC / fluorescein-TGTGTGTG probe, fluorescence polarization
Method: NCGC Assay Overview: HIV-1 nucleocapsid protein (HIV-1 NC) is a small (6.5 kDa) basic zinc-finger protein which participates in packaging of viral genomic RNA. The spacing and metal-chelating residues (3 Cys, 1 His) of the Cys-X2-Cys-X4-His-X4-Cys Zn fingers are conserved among all known retroviruses (J. Med. Chem. 1998, 41, 1371-1381). HIV-1 NC was assayed for its binding to the consensus sequence single-stranded 5'-TGTGTGTG. […] High salt was included to increase the stringency of binding and inhibitor screen. Reducing agents and zinc were present to stabilize the nucleocapsid zinc-finger protein.
NCGC Assay Protocol Summary: Buffer. Hepes pH 7.5, 250mM NaCl, 1uM ZnCl2. 0.004% polyethylene glycol 20000. TCEP (100 uM) and 2-Mercaptoethanol (5 mM), added fresh the day of the experiment. Reagents/Controls. 10 nM TG4xF only in columns 3 and 4 as negative control. 10 nM TG4xF/100 nM HIV-1 NC in columns 1, 2, 5-48. Titration of control compound NSC-13778 (from 20 mM, then 1:2) pin-transferred to column 2. Assay Steps. Two uL of reagents were dispensed to 1536-well Kalypsys black plates. The plates were centrifuged for 1 min at 1000 rpm. Compounds and controls (20 nL) were transferred via Kalypsys PinTool. The plates were incubated for 1 hr at room temperature, and then read on ViewLux (Perkin-Elmer). High-throughput CCD imager using fluorescein polarization filter set and 45 seconds exposure time.
Potency is read from the fitted curve at half-maximal effect.

Row | Compound | Potency
1 | COc1ccccc1CN1CC2(CCN(C(=O)c3cc(C(F)(F)F)cc(C(F)(F)F)c3)CC2)C1 | > 20 µM (inactive)
2 | COc1ncc2nc(C)c(=O)n(C)c2n1 | > 20 µM (inactive)
3 | CCNc1ncc2nc(-c3cc(F)cc(F)c3)c(=O)n(CCOC)c2n1 | > 20 µM (inactive)
4 | CN(C)C(=O)c1ccc(-c2ccc3ncnc(NC4CC4)c3c2)cc1 | > 20 µM (inactive)
5 | COc1ccccc1-c1ccc2ncnc(N(C)C)c2c1 | > 20 µM (inactive)
6 | CC(=O)N1CCC[C@@]2(CCN(Cc3ccccc3)C2)C1 | > 20 µM (inactive)
7 | CC(=O)N1CCC2(CC1)CN(C(c1ccccc1)c1ccccc1)C2 | > 20 µM (inactive)
8 | O=C(Nc1cccc(F)c1)N1CCC2(CC1)CCN(S(=O)(=O)c1ccccc1)CC2 | > 20 µM (inactive)
9 | COc1cccc(Cn2c(=O)c(-c3cccs3)nc3cnc(OC)nc32)c1 | > 20 µM (inactive)
10 | COc1ncc2nc(CCc3ccccc3)c(=O)n(Cc3cccs3)c2n1 | > 20 µM (inactive)
11 | CC(=O)NCCNc1nc(-c2cccc(NS(C)(=O)=O)c2)nc2ccccc12 | > 20 µM (inactive)
12 | O=C(c1ccncc1)N1CCC2(CC1)CN(c1ccc(-c3ccccc3)cc1)C2 | > 20 µM (inactive)
13 | COc1ccc(Oc2ncc3nc(-c4cc(F)cc(F)c4)c(=O)n(C)c3n2)cc1 | > 20 µM (inactive)
14 | CN(C)c1nc(-c2cccc(NS(C)(=O)=O)c2)nc2ccccc12 | > 20 µM (inactive)
15 | COc1ccc(-n2c(=O)c(-c3ccc(F)cc3)nc3cnc(N4CCOCC4)nc32)cc1 | > 20 µM (inactive)
16 | COC(=O)N1CCC2(CCCN(c3ncccn3)C2)CC1 | > 20 µM (inactive)
17 | O=c1c(CCc2ccccc2)nc2cnc(N3CCOCC3)nc2n1Cc1cccs1 | > 20 µM (inactive)
18 | CCNc1ncc2nc(-c3ccc(OC)cc3)c(=O)n(-c3ccc(OC)cc3)c2n1 | > 4 µM (inactive)
19 | CC(C)NC(=O)N1CCCC2(CCN(C(=O)c3ccco3)CC2)C1 | > 20 µM (inactive)
20 | COc1cccc(-c2nccc(NCc3cccs3)n2)c1 | > 20 µM (inactive)

Row | Compound | Potency
21 | FC(F)(F)c1ccccc1-c1nc(-n2ccnc2)c2ccccc2n1 | > 20 µM (inactive)
22 | c1cn(-c2cc(-c3ccc4c(c3)OCO4)ncn2)cn1 | > 20 µM (inactive)
23 | COc1ccc(C(=O)N2CCC[C@@]3(CCN(C(=O)Nc4cccc(F)c4)C3)C2)cc1 | > 20 µM (inactive)
24 | COc1ccc(Oc2ncc3nc(CCc4ccccc4)c(=O)n(C)c3n2)cc1 | > 20 µM (inactive)
25 | O=C(Nc1cccc(F)c1)N1CC[C@@]2(CCCN(S(=O)(=O)c3ccccc3)C2)C1 | > 20 µM (inactive)
26 | NC(=O)c1ccccc1-c1nc(-n2ccnc2)c2ccccc2n1 | > 20 µM (inactive)
27 | Cc1noc(C)c1-c1cncnc1NCCN1CCOCC1 | > 20 µM (inactive)
28 | COc1cccc(-c2nccc(NCc3ccccc3OC)n2)c1 | > 20 µM (inactive)
29 | c1ccc(Nc2nc(-c3ccoc3)nc3ccccc23)cc1 | > 20 µM (inactive)
30 | COc1cccc(-c2cncnc2NCc2cccc(C)c2)c1 | > 20 µM (inactive)
31 | c1csc(CNc2nc(-c3ccc4c(c3)OCO4)nc3ccccc23)c1 | > 20 µM (inactive)
32 | COc1ccc(CNc2ncnc3ccc(-c4ccc5c(c4)OCO5)cc23)c(OC)c1 | > 20 µM (inactive)
33 | c1ccc(CNc2nc(-c3ccoc3)nc3ccccc23)cc1 | > 20 µM (inactive)
34 | COc1ccc(-n2c(=O)c(-c3cc(F)cc(F)c3)nc3cncnc32)cc1 | > 20 µM (inactive)
35 | O=C(c1cccc(F)c1)N1CCC2(CC1)CCN(c1ccccc1)CC2 | > 20 µM (inactive)
36 | Cn1c(=O)c(-c2ccc(F)cc2)nc2cnc(Nc3ccccc3)nc21 | > 20 µM (inactive)
37 | Cc1cccc(CNc2ncnc3ccc(-c4ccc(C(=O)N(C)C)cc4)cc23)c1 | > 20 µM (inactive)
38 | COCCn1c(=O)c(-c2ccc(Cl)cc2)nc2cnc(N3CCOCC3)nc21 | > 20 µM (inactive)
39 | COCC(=O)N1CCC2(CC1)CCN(C(=O)Nc1cccc(F)c1)CC2 | > 20 µM (inactive)
40 | COc1ccc(CNc2cc(-c3cccnc3)ncn2)c(OC)c1 | > 20 µM (inactive)
